Experimental findings from PubChem BioAssay (Tox21) are described below.

The nature of experiment [1]: qHTS assay to identify small molecule antagonists of the peroxisome proliferator-activated receptor delta (PPARd) signaling pathway - cell viability counter screen (AID 743213). Note: nearly all actives have a fitted effect of over 50% in size. Note: potency is the fitted concentration of half-maximal effect. Summed up:
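Agonist-stimulated (L165041, 300 nM final) HEK293H PPARd UAS-bla cells are exposed to compounds for 17 h at 37 C, and ATP-based luminescence (CellTiter-Glo) from the same wells reports cytotoxicity.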
(qHTS replaces the single test concentration by a dilution series.)

A short description of experiment [2]: qHTS assay to identify small molecule agonists of the farnesoid-X-receptor (FXR) signaling pathway - cell viability counter screen (AID 743218). Note: nearly all actives have a fitted effect of over 45% in size. Note: potency is the fitted concentration of half-maximal effect. Summed up: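 Quantitative HTS counter screen measuring ATP-based viability via CellTiter-Glo luminescence in HEK 293T cells carrying a UAS-driven beta-lactamase reporter, after 16 h compound exposure at 37 C.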
Experiment [3] deals with Bile acid receptor (Homo sapiens) (UniProt Q96RI1). Description: qHTS assay to identify small molecule agonists of the farnesoid-X-receptor (FXR) signaling pathway (AID 743220; active = well fitted activation curve with a large enough effect in the signal ratio in the repeat runs, not every such curve was filed as active; the % refers to the signal ratio). The procedure, abridged: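 FXR-UAS-bla HEK 293T cells carrying a UAS-driven beta-lactamase reporter were plated for 5 h at 37C/5% CO2, then exposed to DMSO-dissolved Tox21 10K compounds for 16 h at 37C. A LiveBLAzer B/G FRET substrate was loaded for 2 h at room temperature before fluorescence reading.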
Chain of Bile acid receptor (Homo sapiens) (Q96RI1 whole entry, looked up): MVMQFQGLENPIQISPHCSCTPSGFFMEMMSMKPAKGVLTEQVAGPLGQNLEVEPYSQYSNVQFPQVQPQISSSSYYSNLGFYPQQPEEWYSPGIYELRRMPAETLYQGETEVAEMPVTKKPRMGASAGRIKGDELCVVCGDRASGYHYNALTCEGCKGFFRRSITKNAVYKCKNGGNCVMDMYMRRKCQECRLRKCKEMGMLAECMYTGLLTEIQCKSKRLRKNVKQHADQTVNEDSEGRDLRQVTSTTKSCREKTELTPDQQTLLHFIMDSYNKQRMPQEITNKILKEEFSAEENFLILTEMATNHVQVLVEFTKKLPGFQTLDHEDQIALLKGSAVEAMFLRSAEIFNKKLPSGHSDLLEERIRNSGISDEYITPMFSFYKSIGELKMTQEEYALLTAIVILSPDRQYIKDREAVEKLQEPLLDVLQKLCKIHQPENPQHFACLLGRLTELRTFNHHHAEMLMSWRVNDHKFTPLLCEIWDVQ

Experiment [4] in a line: qHTS assay to identify small molecule antagonists of the farnesoid-X-receptor (FXR) signaling pathway - cell viability counter screen (AID 743221; active = well fitted cell-killing curve with a large enough effect in the repeat runs, not every such curve was filed as active; note: nearly all actives have a fitted effect of over 50% in size; note: potency is the fitted concentration of half-maximal effect). The procedure, abridged:
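Cytotoxicity is taken from ATP luminescence (CellTiter-Glo, 30 min, room temperature) in FXR-bla HEK 293T cells previously incubated 16 h at 37 C with compound and chenodeoxycholic acid at 50 uM final.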

Experiment [5] is described as follows: qHTS assay to identify small molecule agonists of the vitamin D receptor (VDR) signaling pathway - cell viability counter screen (AID 743224). Note: nearly all actives have a fitted effect of over 50% in size. Note: potency is the fitted concentration of half-maximal effect. Summed up:
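CellTiter-Glo viability readout on VDR-bla cells, measured after 16 h of compound treatment at 37C in the same wells.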

Experiment [6] addresses Peroxisome proliferator-activated receptor delta (Homo sapiens) (UniProt Q03181). Description: qHTS assay to identify small molecule antagonists of the peroxisome proliferator-activated receptor delta (PPARd) signaling pathway (AID 743215; active = well fitted inhibition curve with a large enough effect in the signal ratio in the repeat runs, not every such curve was filed as active; the % refers to the signal ratio; note: potency is the fitted concentration of half-maximal effect). The procedure, abridged:
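Here, a reporter line (HEK293H, beta-lactamase under a UAS) measures PPARd signaling. Compounds are tested against agonist L165041 at 300 nM final concentration over 17 h at 37 C, with fluorescence read after substrate.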

Experiment [7] concerns the target Vitamin D3 receptor (Homo sapiens) (UniProt P11473). Description: qHTS assay to identify small molecule agonists of the vitamin D receptor (VDR) signaling pathway (AID 743222; calls by dose curve). Summed up: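 Tox21 cell reporter format: VDR-bla line, 16 h compound exposure in 5% CO2 at 37C, then fluorescence intensity after 2 h with LiveBLAzer B/G FRET substrate.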
For experiment [8] the target is unchanged. Description: qHTS assay to identify small molecule antagonists of the vitamin D receptor (VDR) signaling pathway (AID 743223; active = well fitted inhibition curve with a large enough effect in the signal ratio in the repeat runs, not every such curve was filed as active; the % refers to the signal ratio; note: potency is the fitted concentration of half-maximal effect). The procedure, abridged:
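Quantitative HTS in VDR-bla reporter cells stimulated with 1alpha,25-dihydroxyvitamin D3, 3 nM final. Compound exposure 16 h, 37C, 5% CO2. Read-out: beta-lactamase FRET substrate fluorescence, 2 h RT.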

For experiment [9], the target named is Bile acid receptor (Homo sapiens) (UniProt Q96RI1). Description: qHTS assay to identify small molecule antagonists of the farnesoid-X-receptor (FXR) signaling pathway (AID 743217; active = well fitted inhibition curve with a large enough effect in the signal ratio in the repeat runs, not every such curve was filed as active; the % refers to the signal ratio). Summed up: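 Test compounds are pin-transferred onto FXR-bla HEK 293T cells, then chenodeoxycholic acid is added at 50 uM final. After 16 h at 37 °C, LiveBLAzer B/G substrate is applied for 2 h at room temperature and fluorescence read.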

Molecules are shown by their SMILES. “And” between values parts separate entries of the source, which are not always exact repeats. Equal values may be shown once. Inconclusive results are not listed. The source made the active and inactive calls. Unless noted, calls come from the whole dose curve; as a rule, active = well fitted curve in the direction sought with a large enough effect in the repeat runs; inconclusive = weak or mixed curves; inactive = no such curve, though single readings can be large; an effect the other way counts as inactive or inconclusive.

Chain of Peroxisome proliferator-activated receptor delta (Homo sapiens) (Q03181 whole entry, looked up): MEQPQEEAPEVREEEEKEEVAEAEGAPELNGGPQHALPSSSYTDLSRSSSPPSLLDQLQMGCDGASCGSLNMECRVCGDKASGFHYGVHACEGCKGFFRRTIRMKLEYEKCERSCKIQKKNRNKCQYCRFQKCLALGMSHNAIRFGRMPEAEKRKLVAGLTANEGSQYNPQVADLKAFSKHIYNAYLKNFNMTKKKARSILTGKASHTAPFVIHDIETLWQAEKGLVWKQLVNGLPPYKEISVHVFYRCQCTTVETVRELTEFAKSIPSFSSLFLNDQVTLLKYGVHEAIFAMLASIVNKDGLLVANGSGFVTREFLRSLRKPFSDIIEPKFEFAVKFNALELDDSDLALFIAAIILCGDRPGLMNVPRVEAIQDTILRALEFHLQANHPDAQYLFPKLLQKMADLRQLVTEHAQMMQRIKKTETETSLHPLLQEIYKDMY
Chain of Vitamin D3 receptor (Homo sapiens) (P11473 whole entry, looked up): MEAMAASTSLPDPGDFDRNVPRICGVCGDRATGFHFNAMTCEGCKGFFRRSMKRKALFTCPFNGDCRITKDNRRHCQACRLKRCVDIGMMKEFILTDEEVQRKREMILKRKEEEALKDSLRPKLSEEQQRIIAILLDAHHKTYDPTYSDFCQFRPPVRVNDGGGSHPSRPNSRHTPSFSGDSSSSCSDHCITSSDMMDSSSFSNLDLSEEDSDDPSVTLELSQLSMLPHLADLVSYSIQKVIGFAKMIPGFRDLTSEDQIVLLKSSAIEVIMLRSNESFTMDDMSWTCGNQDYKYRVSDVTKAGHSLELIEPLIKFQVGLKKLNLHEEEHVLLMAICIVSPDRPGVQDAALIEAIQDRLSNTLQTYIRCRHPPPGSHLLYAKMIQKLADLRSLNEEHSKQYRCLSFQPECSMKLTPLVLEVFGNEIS

`COc1ccc(CCN2CCC(Nc3nc4ccccc4n3Cc3ccc(F)cc3)CC2)cc1`: the Potency in [1] was 3.16 µM (active) and 23.7 µM (active); in experiment [2], 2.81 µM (active) and 23.7 µM (active); in [4], 7.07 µM (active) and 29.8 µM (active); in [5], 3.98 µM (active) and 10.6 µM (active). The Potency entry in experiment [3] is “inactive”.

For `CCn1cc(C(=O)O)c(=O)c2cc(F)c(N3CCNC(C)C3)c(F)c21` (stereo unspecified), the Potency entry in experiment [1], in [6], in experiment [4] and in experiment [5] was “inactive” throughout.

As to `CCN(CC)C(=S)SSC(=S)N(CC)CC`, the Potency in experiment [1] is 123 nM (active) and 39.8 nM (active) and 150 nM (active); in experiment [6], 0.0871 µM (active); in experiment [4], 222 nM (active) and 188 nM (active); in experiment [5] it was 110 nM (active) and 39.8 nM (active) and 188 nM (active).

Take `C=C(C)C(=O)O`: the Potency entry in experiment [1], in [6], in experiment [2], in experiment [4], in [7] and in [8] was “inactive” in each case. Moreover, the Potency entry in experiment [5] is “inactive”.

Consider `CCN(CC)C(=O)Nc1ccc(OCC(O)CNC(C)(C)C)c(C(C)=O)c1` (stereo unspecified), for which the Potency result in [1], in [6], in experiment [2], in experiment [4] and in [5] was “inactive” in each case.

`CCN(CC)CCOc1ccc(/C(=C(\Cl)c2ccccc2)c2ccccc2)cc1`: the Potency in experiment [1] is 39.7 µM (active); in [8], 31.6 µM (active); in [5] it was 19.9 µM (active) and 26.6 µM (active). In addition, the Potency entry in [9], in experiment [3] and in experiment [7] was “inactive” in each case.
